These compounds were tested against T1, Tyrosyl-tRNA synthetase, putative (Trypanosoma cruzi (strain CL Brener)) (UniProt Q4DSP6) (assay: Trypanosoma cruzi tyrosyl tRNA synthetase (TcYRS) SOP). Conditions: 30 µM.
T1 sequence (whole entry): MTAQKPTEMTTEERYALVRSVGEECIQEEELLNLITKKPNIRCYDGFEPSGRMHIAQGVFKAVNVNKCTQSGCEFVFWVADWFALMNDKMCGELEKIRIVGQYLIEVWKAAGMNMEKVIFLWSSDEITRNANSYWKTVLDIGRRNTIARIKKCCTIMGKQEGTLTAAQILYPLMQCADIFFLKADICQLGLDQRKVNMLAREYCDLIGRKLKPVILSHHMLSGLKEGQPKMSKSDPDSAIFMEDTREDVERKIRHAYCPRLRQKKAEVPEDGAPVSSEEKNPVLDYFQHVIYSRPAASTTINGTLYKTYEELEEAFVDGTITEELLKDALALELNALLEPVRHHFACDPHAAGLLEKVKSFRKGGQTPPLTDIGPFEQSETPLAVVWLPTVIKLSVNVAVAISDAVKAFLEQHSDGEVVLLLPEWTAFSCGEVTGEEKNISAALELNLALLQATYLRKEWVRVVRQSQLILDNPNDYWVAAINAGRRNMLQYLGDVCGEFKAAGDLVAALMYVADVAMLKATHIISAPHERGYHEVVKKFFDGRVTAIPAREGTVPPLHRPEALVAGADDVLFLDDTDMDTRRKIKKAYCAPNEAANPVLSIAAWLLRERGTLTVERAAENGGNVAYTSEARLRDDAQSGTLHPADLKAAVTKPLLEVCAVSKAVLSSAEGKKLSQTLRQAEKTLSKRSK
Format: functional
Design: scale not given: direction of the effect not stated beside the values

**Q.** How did the Percent Effect turn out when `CC(Nc1cccc(CN2CCOC2=O)c1)C(=O)N1CCNC1=O` (stereo not given) was run?
**A.** Its Percent Effect is 8.43%.

**Q.** Which Percent Effect does the source give for `COC[C@@H]1CC[C@H]2[C@H](CCN2S(=O)(=O)c2cccc(C)c2)O1` here?
**A.** Its Percent Effect is 5.13%.

**Q.** For `O=C(c1ccc(F)cc1F)N1CC[C@H](O)[C@@H](N2CCOCC2)CC1`, which Percent Effect is on record?
**A.** The Percent Effect was 7.5%.

**Q.** Which Percent Effect does the source give for `COc1cccc(-n2nnc(C(=O)N3CCCC3)c2C)c1` here?
**A.** Its Percent Effect is 13.2%.

**Q.** Which Percent Effect does the source give for `Cc1nc(C(=O)N2CCc3c(nc(-c4ccncc4)[nH]c3=O)C2)cs1` here?
**A.** The Percent Effect was 9.76%.

**Q.** Which Percent Effect does the source give for `CN1CCC/C1=N\S(=O)(=O)c1ccc(NC(=O)c2cccs2)cc1` here?
**A.** The Percent Effect was 21.2%.

**Q.** Which Percent Effect does the source give for `c1csc(-c2nc(CNC3CCc4ncnn4C3)cs2)c1` (stereo not given) here?
**A.** The Percent Effect was 18.1%.

**Q.** How did the Percent Effect turn out when `Cc1ccc(C(=O)N2Cc3c(CN4CCCCC4)nn(C)c3C2)cc1C` was run?
**A.** Its Percent Effect is -12.8%.

**Q.** With `O=C1CC2(CCN(CC3CC3)C2)CN1c1ccc2c(c1)OCO2` (stereo not given) as the compound, how does the Percent Effect read?
**A.** The Percent Effect was -48.7%.

**Q.** For `COCc1nc(C(=O)NS(=O)(=O)c2ccc(C)cc2C)cs1`, which Percent Effect is on record?
**A.** Its Percent Effect is 1.21%.

**Q.** `Cc1nn(C)cc1CCC(=O)N1CCCC(n2cncn2)C1` (stereo not given) was tested. Which Percent Effect did it give?
**A.** Its Percent Effect is 10.3%.

**Q.** With `COCC(=O)N1CCC2(CCN(Cc3ccccn3)CC2)CC1` as the compound, how does the Percent Effect read?
**A.** The Percent Effect was 5.13%.

**Q.** Which Percent Effect does the source give for `COc1ccccc1OCC(=O)NS(=O)(=O)c1ccc(C)s1` here?
**A.** The Percent Effect was 16.5%.

**Q.** `Cc1ncsc1C(=O)N(Cc1cccnc1)C1CC1` was tested. Which Percent Effect did it give?
**A.** Its Percent Effect is 8.43%.

**Q.** `Cn1cnc2c1CCN(CCS(=O)(=O)c1ccccc1)C2` was tested. Which Percent Effect did it give?
**A.** Its Percent Effect is 5.13%.

**Q.** `CN(C(=O)Cc1c[nH]c2ccccc12)C1CCN(c2ccccn2)CC1` was tested. Which Percent Effect did it give?
**A.** The Percent Effect was 0%.

**Q.** Which Percent Effect does the source give for `CC1COCCN1C(=O)c1cccc(OCc2cscn2)c1` (stereo not given) here?
**A.** Its Percent Effect is 20.5%.

**Q.** For `Cn1cccc1C(=O)N1CCCC2(CCCN2Cc2cccnc2)C1` (stereo not given), which Percent Effect is on record?
**A.** Its Percent Effect is 2.56%.

**Q.** With `CC(C)(C)c1n[nH]c(C2CN(C(=O)CCc3cscn3)CCO2)n1` (stereo not given) as the compound, how does the Percent Effect read?
**A.** The Percent Effect was 13.2%.

**Q.** With `CN(Cc1noc(C2CC2)n1)C1CCN(Cc2nnc(C3CC3)o2)C1` (stereo not given) as the compound, how does the Percent Effect read?
**A.** Its Percent Effect is 16.5%.

**Q.** For `CC(C)c1nn(C)c(N2CCOCC2)c1CNCC(=O)N(C)C`, which Percent Effect is on record?
**A.** The Percent Effect was 22.9%.

**Q.** Which Percent Effect does the source give for `CS(=O)(=O)NCc1ncn2c1CN(C(=O)CC1CCCC1)CCC2` here?
**A.** The Percent Effect was -2.56%.

**Q.** How did the Percent Effect turn out when `Cc1nc(C2CCN(C(=O)CO)CC2)cc(N2CCOCC2)n1` was run?
**A.** The Percent Effect was 17.1%.

**Q.** `Cn1cc(CNCC2Cn3nnc(-c4ccccc4)c3CO2)cn1` (stereo not given) was tested. Which Percent Effect did it give?
**A.** The Percent Effect was 10.3%.

**Q.** How did the Percent Effect turn out when `CS(=O)(=O)c1ccccc1C(=O)NCCCN1CCc2ccccc2C1` was run?
**A.** The Percent Effect was 15.4%.

**Q.** How did the Percent Effect turn out when `CCOC(=O)N1CCN(C(=O)c2ccc3ccn(C)c3c2)CC1` was run?
**A.** Its Percent Effect is 7.32%.

**Q.** With `Cc1ccc(-c2cc(CN3CCCC(Cn4cncn4)C3)on2)cc1` (stereo not given) as the compound, how does the Percent Effect read?
**A.** The Percent Effect was 4.71%.

**Q.** With `COc1ccc(C2CC(=O)Nc3c2nc2n3CCCC2)cc1OC` (stereo not given) as the compound, how does the Percent Effect read?
**A.** Its Percent Effect is 14.6%.

**Q.** With `Cn1cc(CN2CCCN(C(=O)c3cn4ccccc4n3)CC2)cn1` as the compound, how does the Percent Effect read?
**A.** Its Percent Effect is 22.9%.

**Q.** Which Percent Effect does the source give for `CCc1ccc(NC(=O)C2OC(c3cccs3)=NN2C(C)=O)cc1` (stereo not given) here?
**A.** The Percent Effect was 10%.

**Q.** How did the Percent Effect turn out when `CC(=O)N1CCCN(CC(C)(O)c2cccc(C(F)(F)F)c2)CC1` (stereo not given) was run?
**A.** The Percent Effect was 16.5%.

**Q.** For `c1ncn(CC2CN(Cc3noc(C4CC4)n3)CCO2)n1` (stereo not given), which Percent Effect is on record?
**A.** Its Percent Effect is 0%.

**Q.** For `Cc1c[nH]nc1C1CCCCN1C(=O)Cn1cc(Cl)cn1` (stereo not given), which Percent Effect is on record?
**A.** Its Percent Effect is 10%.

**Q.** How did the Percent Effect turn out when `Cc1cnn(CC2CCCCN2CCCS(N)(=O)=O)c1` (stereo not given) was run?
**A.** The Percent Effect was -2.56%.

**Q.** `Cn1cc(C(=O)N2CCCC(n3cccn3)C2)c2ccccc21` (stereo not given) was tested. Which Percent Effect did it give?
**A.** The Percent Effect was 5.13%.

**Q.** Which Percent Effect does the source give for `CC(=O)N1CCC2(CC1)C(=O)N(CC1CC1)c1ccccc12` here?
**A.** Its Percent Effect is 7.5%.

**Q.** With `CC1CCN(C(=O)c2cccc3ncccc23)CC1` as the compound, how does the Percent Effect read?
**A.** Its Percent Effect is 7.69%.

**Q.** For `O=C(c1cc2cc(F)ccc2[nH]1)N1CCC(Nc2cccnn2)CC1`, which Percent Effect is on record?
**A.** Its Percent Effect is -2.35%.

**Q.** How did the Percent Effect turn out when `Cc1nccn1-c1cccc(C2CCCN2S(=O)(=O)N(C)C)n1` (stereo not given) was run?
**A.** Its Percent Effect is 15%.

**Q.** How did the Percent Effect turn out when `CC(C)CN1CCN(C)C2(CCN(Cc3ccsc3)CC2)C1=O` was run?
**A.** The Percent Effect was 10%.

— ChEMBL document CHEMBL3988442, “University of Dundee, Small-Polar-MMV Screening Library” (2021)
